In the supplement of paper PMC6555819:

system: PPARg:RXRa 270nM:90nM, anti-RXR (NR concentration 270 nM, RXRa partner concentration 90 nM); experiment: PBM binding z-score (relative to random genomic background probes); higher = stronger binding; sequences stand for … in GC…GCGATTGACAGCGTAGAATGAAGG
Summary of the method: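 Custom Agilent 4×180K protein-binding microarrays carried double-stranded probes, each with a 34-nt variable region. These regions held direct-repeat seeds, single-nucleotide variants, half-site ablations and random human genomic background sequences. Ligand-free nuclear receptor dimers were incubated on the arrays for 1 h, antibodies against each partner (one per run) detected binding, and scanned fluorescence was regression-normalized. Binding z-scores take the random background probes as reference.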

Q: Which PBM binding z-score does the source give for TCTTGTAGATCAAGCAGGCTAAGAAAGCCTGAGT here?
A: 0.913

Q: For ACTAGCAGACCAAGGGTCACTCAAGATTAGTCCG, which PBM binding z-score is on record?
A: 5.53

Q: Which PBM binding z-score does the source give for GCGACTGGGGCAAAGCCGGTTACCATAAGGTTGG here?
A: 0.491

Q: Which PBM binding z-score does the source give for ATATGTAGGGTATCGGGTCATTCAGTTTGCGCAT here?
A: 5.05

Q: How did the PBM binding z-score turn out when CGTCCAAGGTTATAGGAGGTCAGTGAAGACAGAT was run?
A: 1.77

Q: How did the PBM binding z-score turn out when ACTATTAGTTGAGACGAAGGCAACCGATAGGTTG was run?
A: -0.4

Q: How did the PBM binding z-score turn out when CCGACTGGGGCAGAAGGTTACCATAAGCCAGCCC was run?
A: 3.09

Q: For TCATATAGCTAAACAGGTGAAAGTCCGTAAGTTA, which PBM binding z-score is on record?
A: 1.92

Q: For CGAACTAGGTCGGAACAGGACAGTGAAGGATGAT, which PBM binding z-score is on record?
A: 0.719

Q: With TAGCCTAGGTCATTGGGCCAGTATCGTACGCATC as the sequence, how does the PBM binding z-score read?
A: 3.52

Q: Which PBM binding z-score does the source give for TCTCGGAGGACACGAAGGGCAGAGCTTTCCAGAG here?
A: 0.753

Q: Which PBM binding z-score does the source give for TCTGCTAGGTCAGTTGGTCAGTTAACGAGCTGCC here?
A: 1.33

Q: ACTAGCAGGCCAAGGGTCACTTAAGATTAGTCCG was tested. Which PBM binding z-score did it give?
A: 7.44

Q: For CCTCGGGGGACAGAAGGTCAGAGCTGTCCGCTTT, which PBM binding z-score is on record?
A: 2.66

Q: GCTCGGATGACAAGGTCAGAGCTTTGTCCGTAGA was tested. Which PBM binding z-score did it give?
A: 0.444

Q: CCTACTGGGCCACCAGGTCATTGATATCAACGTT was tested. Which PBM binding z-score did it give?
A: 4.3

Q: TGAATGAGGTTAAAGAACAGGGAACGTGGCGTCG was tested. Which PBM binding z-score did it give?
A: 3.32

Q: Which PBM binding z-score does the source give for GCGACTGGGGCATCAGCAGGTTACGATAACTTAA here?
A: 0.876

Q: For TAGCCTAGGTCATTCAGGAGCCAGTATAGAAAGC, which PBM binding z-score is on record?
A: 2.24

Q: Which PBM binding z-score does the source give for ACTGACAGGTGAGTGAAGGTAACTCAGCTGGACG here?
A: 0.0745

Q: With AATACAGGGTCATCGTAGGCCAGAGGACGCACAG as the sequence, how does the PBM binding z-score read?
A: 6.34

Q: How did the PBM binding z-score turn out when CGAACTGGGTCATTGACAGGACAGTGAATAGTAA was run?
A: 5.84

Q: Which PBM binding z-score does the source give for GCTTACGAGTCAAAGGTTATAGCATGAATAGAAT here?
A: 6.18

Q: With CCTAGTTGGTCCGGAGGTCACACACCGGATATGA as the sequence, how does the PBM binding z-score read?
A: 3.54

Q: TAGCCTAGGTCATGCAGGCCAGTATAGTGTCGGC was tested. Which PBM binding z-score did it give?
A: 2.37

Q: TAGCATAGGTCATGGGCCAGTATACCACGCGAAC was tested. Which PBM binding z-score did it give?
A: 5.31

Q: TCATACAGGTAAAAGGTGAAAGTCGGTGTGGTAA was tested. Which PBM binding z-score did it give?
A: 6.45

Q: How did the PBM binding z-score turn out when TCAAGCAGGCCAGAGGGTCACTCAAGAGGTACGG was run?
A: 2.69

Q: How did the PBM binding z-score turn out when CTACCAAGGTGAACAAGGTCGTCGATTACTATTC was run?
A: 1.59

Q: How did the PBM binding z-score turn out when TCTGCTAGGTCAACGAGGGTCAGCTAATCTGCTA was run?
A: 3.79

Q: How did the PBM binding z-score turn out when TCTTGTGGATCAGCAGGTTAAGAAAGCTGGCCAA was run?
A: 1.27

Q: CCTACTGGACCATTCAGAGGTCATTGATCATATG was tested. Which PBM binding z-score did it give?
A: 2.16

Q: Which PBM binding z-score does the source give for ATCGAAAGATCGACGAGGTGAGTATACACCGTTT here?
A: -0.253

Q: With CCAGACAGGTGAGAAGGTAAGTCAGCCTCGATTA as the sequence, how does the PBM binding z-score read?
A: 0.254

Q: Which PBM binding z-score does the source give for GTGACTGGGGCAAAGCAGGTTACCATAAGGTTGG here?
A: 2.83

Q: How did the PBM binding z-score turn out when GCTAGCAGGCCATTTGGGTCACTGAATGACGGGC was run?
A: 0.447

Q: How did the PBM binding z-score turn out when TCATATAGGTAAATGCTAGGTAAAAGTCCGATCT was run?
A: 2.29

Q: With ACAGACAGGTGATGAAGGGAACTCAGGCTATCAT as the sequence, how does the PBM binding z-score read?
A: 0.00384

Q: How did the PBM binding z-score turn out when GCTAGTTGGTCAGTAAAAGGTCACACCCCGGTCG was run?
A: 4.11

Q: How did the PBM binding z-score turn out when ACTATTTGTTGACTTAGGGCAACCGATACGACGC was run?
A: 0.737
